The supplement of paper PMC10338343
± gives the standard deviation.

How the values were obtained:
[1] = tested on: MILI (PIWIL2) piRISC loaded with L1MC piRNA (26 nt); assay: pre-steady-state target cleavage rate (min^-1); guide: L1MC piRNA 5'p-UAACUAAAUACUAUGCAAGCUGUAGG; higher = faster piRNA-guided slicing of the target
Method in brief: (§1)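 Active affinity-purified piRISC (1 nM) loaded with one synthetic guide was mixed with a transcribed, DNA-blocked target RNA library (0.1 nM), with or without 500 nM GTSF1 partner protein, in HEPES–potassium acetate buffer at 33 °C for 0–8 or 0–960 min. Uncleaved targets were sequenced, normalised to depth and to weakly complementary targets, and pooled across three trials, with k3 capped at 0.0001 min^-1. The pre-steady-state cleavage rate was determined with a burst-and-steady-state fit.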

[2] = tested on: EfPiwi piRISC loaded with L1MC piRNA (26 nt); assay: pre-steady-state target cleavage rate (min^-1); auxiliary factor: 500 nM Ephydatia muelleri Gtsf1; guide: L1MC piRNA 5'p-UAACUAAAUACUAUGCAAGCUGUAGG; MIWI and MILI are mouse PIWI proteins and EfPiwi is from a freshwater sponge; tags in brackets are library labels; higher = faster piRNA-guided slicing of the target
Method in brief: as §1

[3] = auxiliary factor: 500 nM mouse GTSF1
[4] = auxiliary factor: none (no GTSF1)

Sequence | pre-steady-state target cleavage rate [1, 3] | pre-steady-state target cleavage rate [1, 4] | pre-steady-state target cleavage rate [2]
UCCUGGAUCUCGUUGCAUAGUAUUUAGUUA | 0.198 ± 0.019 | 0.00544 ± 0.0024 | 0.0466 ± 0.011
UCCUGGAACACGAUGCAUAGUAUUUAGUUA | 0.14 ± 0.017 | 0.00495 ± 0.0023 | 0.00377 ± 0.0016
UCCUCCUACAGCUUGCAUAGUUUUAGUUA | 0.0249 ± 0.0085 | 0.0026 ± 0.0026 | 0.00276 ± 0.0023
UCCUGCAACAGCUUGCAUAGUAUUUAGUUA | 0.398 ± 0.028 | 0.0107 ± 0.0034 | 0.0741 ± 0.018
UCCUGCUACAGCUUGCAAGUAUUUAGUUA | 0.138 ± 0.017 | 0.00374 ± 0.0027 | 0.00614 ± 0.0027
UCCUGGAACAGCUUGCAUAGUAUUUAGGUUA | 0.23 ± 0.041 | 0.00413 ± 0.0032 | 0.00305 ± 0.0027
UCCUGCUACAGCAUGCAUAGUAUUUUGUUA | 0.167 ± 0.029 | 0.00333 ± 0.0032 | 0.00422 ± 0.002
UCCUGGAUCAUCUUGCAUAGUAUUUAGUUA | 0.241 ± 0.014 | 0.00614 ± 0.002 | 0.101 ± 0.023
UCCUGCUACAGGCUUGCAUAGUAUUUAGUUA | 0.241 ± 0.014 | 0.0112 ± 0.0031 | 0.00977 ± 0.0027
UCCUGCUAGAGCUUGGAUAGUAUUUAGUUA | 0.178 ± 0.014 | 0.0074 ± 0.0021 | 0.00499 ± 0.0016
UCCUGGAACACGUUGCAUAGUAUUUAGUUA | 0.193 ± 0.014 | 0.01 ± 0.0027 | 0.0172 ± 0.0053
UCCUGGAUCAGCAUGCAUUGUAUUUAGUUA | 0.15 ± 0.014 | 0.00792 ± 0.0027 | 0.00421 ± 0.0021
UCCUGCUACAGCUUGCAAUGUAUUUAGUUA | 0.0986 ± 0.014 | 0.00809 ± 0.002 | 0.00312 ± 0.0024
UCCUGGAUCAGCUUGCAUAGUAUUUAGAAA | 0.138 ± 0.022 | 0.00292 ± 0.0023 | 0.00346 ± 0.0016
UCCUCCUACUGCUUGCAUACUAUUUAGUUA | 0.0694 ± 0.011 | 0.00355 ± 0.0019 | 0.0106 ± 0.0044
UCCUCCUACAGCAACCAUAGUAUUUAGUUA | 0.21 ± 0.022 | 0.00404 ± 0.002 | 0.00322 ± 0.0025
UCCUGGAUCAGCUUGCAUAGUAAUUUAGUUA | 0.162 ± 0.018 | 0.00701 ± 0.0022 | 0.00371 ± 0.0025
UCCUGGAUGUCCUUGCAUAGUAGUUAGUUA | 0.13 ± 0.036 | 0.00421 ± 0.002 | 0.00555 ± 0.0031
UCCUCCUACAACUUGCAUAGUAUUUAGUUA | 0.266 ± 0.019 | 0.0079 ± 0.0018 | 0.0806 ± 0.024
UCCUGCUACAGCUUGCAUUGUAUUUAGUUA | 0.248 ± 0.022 | 0.0081 ± 0.0028 | 0.00662 ± 0.0024

Sequence | pre-steady-state target cleavage rate [1, 3] | pre-steady-state target cleavage rate [1, 4] | pre-steady-state target cleavage rate [2]
UCCUGGAUGACCUUGGAUAGUAUUUAGUUA | 0.14 ± 0.013 | 0.00594 ± 0.0024 | 0.00325 ± 0.0032
UCCUGCUCCAGCUUGCAUAGUAUUUAGUUA | 0.256 ± 0.017 | 0.00969 ± 0.0026 | 0.0877 ± 0.024
UCCUGCUUCAGCUUGCAUAGUAUUUAGAUA | 0.165 ± 0.025 | 0.00373 ± 0.002 | 0.00521 ± 0.0024
UCCUGGAACAGCUUGCAUAGUAUUUAGUAUA | 0.273 ± 0.027 | 0.00406 ± 0.0038 | 0.00935 ± 0.005
UCCUCCUACAGCUUGCAUAGUAUUUAGUAUA | 0.258 ± 0.028 | 0.00757 ± 0.0027 | 0.00856 ± 0.0035
UCCUGGAUGUGCUUGCAUAGUAUUUAGUUG [g2:g20:cont:t1G] | 0.179 ± 0.022 | 0.00877 ± 0.0027 | 0.00803 ± 0.0029
UCCUGGAUGAGCUCGCAUAGUAUUUAGUUA | 0.241 ± 0.017 | 0.0047 ± 0.0035 | 0.0143 ± 0.0042
UCCUGGAUCAGCUUGCACAGUAUUUAGUUA | 0.157 ± 0.015 | 0.0116 ± 0.003 | 0.0672 ± 0.016
UCCUGGUUGUGCUUGCAUAGUAUUUAGUUA | 0.168 ± 0.018 | 0.0141 ± 0.004 | 0.0119 ± 0.0045
UCCUGGUACAGCUUGGAUAGUAUAUAGUUA | 0.316 ± 0.065 | 0.0066 ± 0.0032 | 0.00702 ± 0.0025
UCCUGGAUCGCUUGCAUAGUAUUUAGUUA | 0.29 ± 0.012 | 0.00599 ± 0.0021 | 0.065 ± 0.011
UCCUGCUACAGCUUGCUUUGUAUUUAGUUA | 0.183 ± 0.015 | 0.00494 ± 0.0021 | 0.00538 ± 0.003
UCCUGCUACAGCUGCAUAGUAUUUAGUUA | 0.271 ± 0.02 | 0.00665 ± 0.0026 | 0.0102 ± 0.0026
UCCUCCUACUGCUUGCAUAGUUUUUAGUUA | 0.0525 ± 0.0085 | 0.00424 ± 0.002 | 0.0079 ± 0.0028
UCCUGCUUCAGCUUGCAUUGUAUUUAGUUA | 0.218 ± 0.013 | 0.0103 ± 0.0023 | 0.0233 ± 0.0065
UCCUCCUACAGCUUGCAUUGUUUUUAGUUA | 0.0161 ± 0.0055 | 0.0039 ± 0.002 | 0.00277 ± 0.0025
UCCUCCUACAGGUUGCUUAGUAUUUAGUUA | 0.237 ± 0.011 | 0.00975 ± 0.0027 | 0.0231 ± 0.0065
UCCUGGUACAGCAUGCAAAGUAUUUAGUUA | 0.119 ± 0.014 | 0.0117 ± 0.0036 | 0.00646 ± 0.0023
UCCUGCUGCAGCUUGCAUAGUAUUUAGUUA | 0.331 ± 0.024 | 0.00762 ± 0.0024 | 0.0729 ± 0.016
